The record followed here is PubChem BioAssay.

Test [1] is described as follows: circadian clock period modulators, cell-based, LOPAC library, luminescence reporter (AID 2774; call rule not given here;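 note: values are relative to mean of DMSO wells on each plate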). Conditions: circadian reporter cells, at 7 µM, actives lie on both sides.
Test [2] concerns Hepatitis C virus NS3 helicase. Kind of test: HCV NS3 helicase inhibitors, primary screen, biochemical, fluorescence polarization, LOPAC1280 library (AID 687035; in the data active = inhibition above about 37%). The settings on record: Purified HCV NS3 helicase, Cy5-dT15 ssDNA binding fluorescence polarization; stronger effect = higher value; concentration not given here. For orientation: In fluorescence polarisation assays a small probe gives low polarisation when free and higher when bound to something large.

The nature of test [3]: Cy5 fluorescence quenching or enhancement artefacts, artefact control for HCV NS3 helicase inhibitor project, biochemical, LOPAC1280 (AID 687037; call rule not given here). Conditions: Cy5-DNA-NS3h complex fluorescence interference counterscreen. A general note: Counterscreens check selectivity or assay interference.
The test system of test [4] is Aerobactin synthetase IucA (Klebsiella pneumoniae, hypervirulent). Kind of test: IucA enzyme inhibition, biochemical, LOPAC library, absorbance readout (AID 1346212; call rule not given here;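 note: 100% = no compound wells and 0% = no enzyme wells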). Conditions: IucA enzyme assay, absorbance (OD) readout; stronger effect = lower value;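 tested at 8 µM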.
Test [5] can be described thus: growth inhibition of DIPG glioma cells, dose response, cell-based, SU-DIPG-XVII, MIPE5.0, CellTiter-Glo, qHTS (AID 1347060).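 For AC50: cells exposed to compound for 48 hours before viability readout.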 The settings on record: SU-DIPG-XVII viability, CellTiter-Glo ATP luminescence. In general terms: In ATP-based viability assays light output follows the ATP content of the culture.
Test [6] is described as follows: growth inhibition of DIPG glioma cells, dose response, cell-based, SU-DIPG-XIII, MIPE4.0, CellTiter-Glo, qHTS (AID 1347061; cut-off not given, nearly all actives have AC50 up to about 37 µM;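 note: cells exposed to compound for 48 hours before readout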). The settings on record: SU-DIPG-XIII viability, CellTiter-Glo ATP luminescence.
Test [7] can be described thus: growth inhibition of DIPG glioma cells, dose response, cell-based, JHH-DIPG-1, MIPE4.0, CellTiter-Glo, qHTS (AID 1347062; cut-off not given, nearly all actives have AC50 up to about 27 µM;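 for AC50: cells exposed to compound for two days before readout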). The settings on record: JHH-DIPG-1 viability, CellTiter-Glo ATP luminescence.
Test [8] in a line: growth inhibition of DIPG glioma cells, dose response, cell-based, SU-DIPG-IV, MIPE4.0, CellTiter-Glo, qHTS (AID 1347063; cut-off not given, nearly all actives have AC50 up to about 30 µM;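 note: compound exposure lasted 48 hours before the viability readout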). The settings on record: SU-DIPG-IV viability, CellTiter-Glo ATP luminescence.
The nature of test [9]: viability loss in pontine glioma line – cell-based, SU-DIPG-XXV, MIPE5.0, CellTiter-Glo, qHTS, dose response (AID 1347065).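 Note: cells exposed to compound for 48 hours before ATP readout.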 Conditions: CellTiter-Glo ATP luminescence.
The nature of test [10]: SU-DIPG-VI glioma cell viability, MIPE4.0 library, CellTiter-Glo luminescence, qHTS (AID 1347066; cut-off not given, nearly all actives have AC50 up to about 30 µM;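 note: cells exposed to compound for 48 hours before readout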). The settings on record: CellTiter-Glo ATP luminescence.
Test [11] in a line: JHH-DIPG-1 glioma cell viability, MIPE5.0 library, CellTiter-Glo luminescence, qHTS (AID 1347067).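 Note: cells exposed to compound for 48 hours before readout.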 Conditions: JHH-DIPG-1 glioma viability, CellTiter-Glo ATP luminescence.
A short description of test [12]: SU-DIPG-XXV glioma cell viability, MIPE5.0 library, qHTS (AID 1347068; cut-off not given, nearly all actives have IC50 up to about 30 µM;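 for IC50: cells exposed to compound for 48 hours before viability readout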).
A short description of test [13]: growth inhibition of DIPG glioma cells, dose response, cell-based, SU-DIPG-XIII, MIPE5.0, CellTiter-Glo, qHTS (AID 1347064; cut-off not given, nearly all actives have AC50 up to about 23 µM;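 for AC50: cells exposed to compound for 48 hours before the viability read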). Conditions: SU-DIPG-XIII viability, CellTiter-Glo ATP luminescence.
The nature of test [14]: sensitizers of A549 cells to miR-34 induction, primary screen, imaging, A549 dox-inducible miR-34, nuclei and caspase counts (AID 1347080;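 active = compounds whose cell count with miR-34 switched on is under 0.7 times the count with it off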). The settings on record: A549 miR-34 inducible, Hoechst nuclei count, 48 h.
Test [15] in a line: survival rescue of mitochondrial mutant cells in low glucose, primary screen, MELAS cybrids, Rieske KO mouse fibroblasts, CellTiter-Glo (AID 1508586;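 active = mean z-score across replicates of 1.96 or higher in either the MELAS or the Rieske mutant cell line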;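 note: z relative to plate mean and SD of compound and empty wells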).
The target in test [16] is NAD(+) hydrolase SARM1 (Homo sapiens) (UniProt Q6SZW1). Description: SARM1 TIR NADase inhibitors, cell lysate, NAD-Glo luminescence (AID 1508614;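 active = compound whose remaining NAD level is above about 45 nM, limit read from the data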;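 note: higher remaining NAD means stronger inhibition of SARM1 NADase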). Conditions: SAM-TIR HEK293T lysate NADase, at 1 µM, stronger effect = higher value.
Setting [17] is: stronger effect = lower value, cell number ratio, induced over uninduced.
[18] abbreviates: measured here: relative caspase fold change +Dox/-Dox.
The mark [19] stands for this setting: measured here: total cells with miR-34 induction, stronger effect = lower value.
Setting [20] is: measured here: total cells without miR-34 induction.
Setting [21] is: MELAS cybrid survival, CellTiter-Glo 48 h, stronger effect = higher value.
The mark [22] stands for this setting: Rieske KO mouse fibroblast survival, CellTiter-Glo 72 h.

Inconclusive results are not listed. The source made the active and inactive calls. Unless noted, no cut-off is given here; in the data, nearly all actives have AC50 up to about 26 µM.

Sequence of NAD(+) hydrolase SARM1 (Homo sapiens) (Q6SZW1 whole entry, looked up): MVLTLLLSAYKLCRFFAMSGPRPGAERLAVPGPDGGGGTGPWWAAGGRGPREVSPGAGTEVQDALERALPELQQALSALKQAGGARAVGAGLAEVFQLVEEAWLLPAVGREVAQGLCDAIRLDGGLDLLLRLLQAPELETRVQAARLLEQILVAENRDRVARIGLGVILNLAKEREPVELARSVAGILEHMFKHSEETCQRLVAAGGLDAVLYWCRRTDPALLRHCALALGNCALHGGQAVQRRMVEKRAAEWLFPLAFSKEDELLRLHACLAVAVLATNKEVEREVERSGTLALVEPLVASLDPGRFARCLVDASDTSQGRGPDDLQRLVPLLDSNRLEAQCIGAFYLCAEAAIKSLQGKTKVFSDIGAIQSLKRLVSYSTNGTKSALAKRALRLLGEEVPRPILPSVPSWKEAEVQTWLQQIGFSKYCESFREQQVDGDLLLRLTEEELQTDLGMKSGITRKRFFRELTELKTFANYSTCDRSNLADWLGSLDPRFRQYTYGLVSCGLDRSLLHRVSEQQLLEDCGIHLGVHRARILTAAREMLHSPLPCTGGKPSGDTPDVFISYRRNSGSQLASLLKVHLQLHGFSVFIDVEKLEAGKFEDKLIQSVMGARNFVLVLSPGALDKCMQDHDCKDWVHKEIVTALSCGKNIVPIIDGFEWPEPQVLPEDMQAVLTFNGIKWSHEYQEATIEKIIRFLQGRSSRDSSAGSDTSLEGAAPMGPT

Turning to `COc1ccc2c(c1)[C@@]13CCCC[C@H]1[C@@H](C2)NCC3`, in test [1], the period change is -0.085 h (inactive). Besides, in [2], the inhibition was -5% (inactive). The fluorescence ratio (interference) in test [3] was 1 (inactive). Also, the remaining activity in test [4] was 108% (inactive).

`O=C(O)C(=O)c1cn(Cc2ccccc2)c2ccc(-c3ccc(OC(F)(F)F)cc3)cc12`: the molecule was called inactive in test [5], in test [6], in [7], in [8], in test [9] and in test [10]. In addition, the result in [11] and in test [12] was inactive.

As to `CC1(C)CC(O)CC(C)(C)N1O`, the molecule was classed as inactive in test [5], in [6], in [7], in test [8], in [13] and in test [9]. Further, the molecule was called inactive in test [10], in test [11] and in test [12]. For the same molecule, the fold change in test [14] (setting [17]) was 0.97 (inactive); in test [14] (setting [18]), 0.416. Moreover, the cell count in test [14] (setting [19]) worked out at 7440; in test [14] (setting [20]) it was 7670. For the same molecule, the z-score was -0.227 (inactive) in test [15] (setting [21]) and -0.223 in test [15] (setting [22]).

`CCN1CCN(C(=O)Cc2ccc(Nc3ncc(F)c(Nc4ccc(C(=O)Nc5ccccc5Cl)cc4)n3)cc2)CC1`: the AC50 in test [5] is 1.86 µM (active); in test [7] it was 10.5 µM (active); in test [8], 8.33 µM (active); in test [13], 6.61 µM (active); in test [9], 1.05 µM (active); in [10] it was 5.9 µM (active). Further, in test [11], the AC50 was 3.72 µM (active). The result in test [6] was inactive. In test [12], the IC50 was 23.5 µM (active). The results for the fold change in test [14] (setting [17]) and in [14] (setting [18]) were 0.811 (inactive) and 0.731, respectively. Also, the cell count in test [14] (setting [19]) was found to be 705; in test [14] (setting [20]) it was 869. Also, the z-score is 2.83 (active) in test [15] (setting [21]) and -1.29 in test [15] (setting [22]).

For the molecule `CC(N[C@H]1C[C@@H]1c1ccccc1)c1ccc2c(c1)OCCO2` (some centres not stated), the call in [5], in test [7], in test [13], in test [9], in [11] and in [12] was inactive.

Regarding `COc1ccc(N(C(=O)Oc2c(C)cccc2C)c2ccnc(Nc3ccc(N4CCN(C)CC4)cc3)n2)c(OC)c1`, the AC50 is 10.5 µM (active) in test [5], 14.8 µM (active) in test [13], 10.5 µM (active) in test [9] and 16.6 µM (active) in test [11]. For the same molecule, in [10], the call was inactive. The IC50 in test [12] was 20.9 µM (active). For the same molecule, the fold change in test [14] (setting [17]) was 0.826 (inactive); in test [14] (setting [18]), 0.474. Moreover, the cell count in test [14] (setting [19]) was found to be 5990; in test [14] (setting [20]), 7250. The z-score in test [15] (setting [21]) was 0.0994 (inactive); in test [15] (setting [22]), -1.32.

Regarding `C[C@]12CC[C@H]3[C@@H](CC[C@@]45O[C@@H]4C(O)=C(C#N)C[C@]35C)[C@@H]1CC[C@@H]2O`, the figures for the AC50 in test [5], in test [13] and in test [9] were 29.5 µM (active), 20.9 µM (active) and 20.9 µM (active), respectively. In addition, the molecule was classed as inactive in [7], in test [10] and in test [12]. Moreover, the remaining NAD in test [16] was 10 nM (inactive).

For the molecule `NC(=O)[C@@H](CC1CC1)[C@@H](CCC(F)(F)F)C(=O)N[C@H]1N=C(c2ccccc2)c2cccc(F)c2NC1=O`, the molecule was classed as inactive in [5], in test [13], in [9] and in test [12].

On to `CCN1C[C@]2(OC(=O)c3ccccc3NC(C)=O)CC[C@H](OC)[C@@]34[C@@H]2C[C@@H]([C@@H]13)[C@@]1(O)C[C@H](OC)[C@H]2C[C@@H]4[C@]1(O)[C@H]2OC`, for which the molecule was called inactive in [5], in [7], in test [8], in test [13], in test [9] and in [10]. In addition, the call in test [11] and in [12] was inactive.

Take `Cn1c(/C=C/CO)c(CO)c2c1C(=O)C=C(N1CC1)C2=O`: the call in test [5], in test [9] and in test [12] was inactive.

Broadly, the inhibition is the drop in the measured response relative to a control, in per cent. For orientation: remaining activity means the signal under treatment as a percentage of the control signal. A word on the AC50: it is the concentration at which the activity in the assay is half-maximal. In general, IC50 refers to the midpoint of a concentration-inhibition curve.
